Results reported in the supplement of paper PMC12340641.

The compounds below were run on HEK293FT dCK*-IKZF1 (assay: relative growth recovery (pomalidomide 10 uM = 100%, DMSO = 0%); higher = more growth rescue (IKZF1 fusion degradation)). Details: compound concentration: 5 uM; AraC concentration: 0.3 uM; overnight pretreatment + 4 days AraC.
Outline: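 HEK293FT cells stably expressing a dCK*-IKZF1 fusion (300/well, 384-well) received 5 μM compound 2 h after seeding. After overnight at 37 °C they received a nucleoside suicide substrate at 0.3 μM plus medium for 4 days. On day 5, Hoechst 33342-stained nuclei were counted by whole-well imaging. Growth recovery was normalised per plate to a reference degrader (100%) and vehicle (0%); values are means of duplicates run on different days.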

| SMILES | relative growth recovery |
| --- | --- |
| O=C(Nc1ccc(C(O)(C(F)(F)F)C(F)(F)F)cc1)c1ccc(C(F)(F)F)cc1 | 53.1% |
| CCN(CC)C(=S)SSC(=S)N(CC)CC | -12.6% |
| CNCCC(Oc1ccc(C(F)(F)F)cc1)c1ccccc1 (configuration not stated) | 0.235% |
| CC[C@]1(O)C[C@@H]2C[N@@](CCc3c([nH]c4ccccc34)[C@@](C(=O)OC)(c3cc4c(cc3OC)N(C)[C@H]3[C@@](O)(C(=O)OC)[C@H](OC(C)=O)[C@]5(CC)C=CCN6CC[C@]43[C@@H]65)C2)C1.O=S(=O)(O)O [Vinblastine (sulfate)] | -11.4% |
| CC(C)CCN1c2nc(Nc3cc(F)c(O)c(F)c3)ncc2N(C)C(=O)C1C (configuration not stated) | -11.3% |
| CCN(c1ccccc1)c1cc(NC)[n+](C)c(C)n1 | -0.645% |
| CN1CCN(C2=Nc3ccccc3Sc3ccc(Cl)cc32)CC1 [Clothiapine] | 0.605% |
